This note sets out measurements from PubChem BioAssay (Tox21).

Inconclusive results are not listed. Active and inactive are the calls of the source. Calls come from the whole dose curve; as a rule, active = well fitted activation curve with a large enough effect in the signal ratio in the repeat runs (not every such curve was filed as active); inconclusive = weak or mixed curves, or effect the other way; inactive = no such curve, though single readings can be large or run the other way; the % refers to the signal ratio.
% is set by controls: 0 for no effect and ±100 for the full control effect; potency is the fitted concentration of half-maximal effect.

The experiment can be described thus: qHTS assay for small molecule agonists of the antioxidant response element (ARE) signaling pathway (AID 743202). The conditions noted are these: HepG2 ARE-bla reporter, beta-lactamase FRET, 16 h; series mostly up to 73.3 µM; activation: at the top concentration. From the text: U.S. Tox21 Program National Center for Advancing Translational Sciences [NCATS] NIH Chemical Genomics Center [NCGC] U.S. Environmental Protection Agency [EPA] National Institutes of Environmental Health Sciences [NIEHS] National Toxicology Program [NTP] U.S. Food and Drug Administration [FDA] Tox21 Assay Overview: Oxidative stress has been implicated in the pathogenesis of a variety of diseases ranging from cancer to neurodegeneration. The antioxidant response element (ARE) signaling pathway plays an important role in the amelioration of oxidative stress. The CellSensor ARE-bla HepG2 cell line (Invitrogen) can be used for analyzing the Nrf2/antioxidant response signaling pathway. Nrf2 (NF-E2-related factor 2) and Nrf1 are transcription factors that bind to AREs and activate these genes. The CellSensor ARE-bla Hep G2 cell line contains a beta-lactamase reporter gene under control of the Antioxidant Response Element (ARE) stably integrated into HepG2 cells. The activation of the report gene under culture conditions can be detected by fluorescence intensity. This cell line has been used to screen the Tox21 10K compound library to identify agonists that induce oxidative stress.
Tox21 Assay Protocol Summary: The ARE-bla cells were dispensed at 2,000 cells/5 ul/well in 1536-well black wall/clear bottom plates using a Multidrop dispenser. After the assay plates were incubated at a 37 C/5% CO2 incubator for 5 hours, 23 nL of compounds dissolved in DMSO, positive controls or DMSO only was transferred to the assay plate by a pin tool. The plates were incubated at 37 C for 16 hours. After 1 uL of LiveBLAzer B/G FRET substrate was added using a Flying Reagent Dispenser, the plates were incubated at room temperature for 2 hours, and fluorescence intensity was measured by an Envision plate reader.
As for `CC(=O)OCC(=O)[C@@]1(OC(C)=O)[C@@H](C)C[C@H]2[C@@H]3C[C@H](F)C4=CC(=O)C=C[C@]4(C)[C@@]3(F)[C@@H](O)C[C@@]21C`, the “activation” value is -10.8% (inactive).

Take `COc1ccc(CCN(C)CCCN2CCc3cc(OC)c(OC)cc3CC2=O)cc1OC`: the “activation” value was 5.57% (inactive). On the same count and under the same terms, as for `CCCCCCC(O)CCOC(C)=O` (stereo not given), the figure is -2.4% [at 260 µM] (inactive); as for `O=C(O)c1cccc(Oc2ccccc2)c1`, -1.76% (inactive).

With `O=C(O)CCC(=O)c1ccc(-c2ccccc2)cc1`, the “activation” value is -0.56% (inactive). Same read-out and setting: as for `C=CC(=O)NC(C)C`, the figure is -7.34% (inactive); as for `CC(C)c1ccc(C(=O)N=C(N)N)cc1S(C)(=O)=O`, -6.49% (inactive); as for `CCNc1nc(N)nc(Cl)n1`, 0.284% (inactive). The same measure, in the same setting: as for `COC(C)(C)OC`, the figure is 0.178% (inactive); as for `O=C(O)c1cc(Cl)cc(Cl)c1O`, -12.9% (inactive); as for `CCCCCCCCCCCCCOC(=O)CCSCCC(=O)OCCCCCCCCCCCCC`, -2.03% [at 34.3 µM] (inactive). As for `Cc1ccc2c(c1[N+](=O)[O-])C(=O)c1ccccc1C2=O`, the Potency is 6.73 µM (active). Turning to `CCCCCCCCCCCC(=O)OCC(O)CO` (stereo not given), the “activation” value is -12.2% (inactive).

On to `O=C1c2ccccc2C(=O)c2c(O)ccc(O)c21`, for which the Potency is 2.73 µM (active).

`C=CCOC(=O)COCCC(C)C`: the “activation” value was -11.9% (inactive). For `O=S(=O)(O)CO`, the “activation” value is 0.323% (inactive). Same read-out and setting: next, `CCOC(=O)C(C)O` (stereo not given): -1.12% [at 94.8 µM] (inactive); `O=CNNC=O`: 5.78% [at 94.8 µM] (inactive); `CC(=O)NNC(C)=O`: 0.785% [at 94.8 µM] (inactive).

Take `Oc1ccc2c(c1)Cc1ccccc1-2`: the Potency was 34.4 µM (active). Regarding `Cc1ccc(Cl)cc1N`, the “activation” value was -7.08% [at 94.8 µM] (inactive). Same read-out and setting: as for `Nc1nc2ccc(OC(F)(F)F)cc2s1`, the figure is -1.69% (inactive); as for `CC(C)C1CCC(C(=O)N[C@H](Cc2ccccc2)C(=O)O)CC1` (stereo not given in full), 0.111% (inactive). The same measure, in the same setting: as for `CCc1ccc(C)cc1`, the figure is 0.65% (inactive); as for `COc1ccc(N)c([N+](=O)[O-])c1`, -7.18% (inactive).

As to `CC(=O)OCC(C)C`, the “activation” value is -1.51% (inactive).

Turning to `C1CCCCC1`, the “activation” value is -1.11% [at 94.8 µM] (inactive).

With `Nc1ccc(S(=O)(=O)NCc2ccccc2)cc1`, the “activation” value is -0.89% (inactive).

`CC(C)(O)c1coc(S(=O)(=O)NC(=O)Nc2c3c(cc4c2CCC4)CCC3)c1`: the “activation” value was -2.27% (inactive). As to `Cc1cn([C@H]2C[C@H](F)[C@@H](CO)O2)c(=O)[nH]c1=O`, the “activation” value is 9.35% (inactive). Still for that read-out and setting: as for `CC1CCCC(=O)C1=O` (stereo not given), the figure is 10.4% (inactive). Same read-out and setting: as for `CC(=O)OCCC1CCCCC1`, the figure is -13.1% (inactive). Same read-out and setting: next, `Nc1ccc(NC(=O)c2ccc(N)cc2)cc1`: -10.3% (inactive); `O=C(O)CCC(=O)OC[C@@H](NC(=O)C(Cl)Cl)[C@H](O)c1ccc([N+](=O)[O-])cc1`: -0.859% (inactive); `N[C@@H](Cc1cc(I)c(O)c(I)c1)C(=O)O`: 4.67% (inactive). On to `C=C(C)c1ccccc1`, for which the “activation” value was -2.22% (inactive). The same measure, in the same setting: as for `Cc1ccc(NC(=O)N(C)C)cc1NC(=O)N(C)C`, the figure is -0.741% (inactive); as for `CSCC[C@H](NC(=O)[C@H](Cc1c[nH]c2ccccc12)NC(=O)CCNC(=O)OC(C)(C)C)C(=O)N[C@@H](CC(=O)O)C(=O)N[C@@H](Cc1ccccc1)C(N)=O`, 7.41% (inactive). As to `COc1ccc(-c2cc(=S)ss2)cc1`, the Potency is 13.3 µM (active). As for `COc1ccc(C2C(=O)c3ccccc3C2=O)cc1`, the “activation” value is 8.24% (inactive).
